A short description of experiment [1]: antimalarial activity against Dd2 strain (AID 2302;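 active = growth inhibition above 50% at the single 2 µM test dose, taken to imply half-maximal potency below 2 µM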;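 also: 0% = DMSO untreated growth and 100% = chloroquine plus artemisinin killed control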). To be noted: P. falciparum Dd2 in RBCs, LDH growth readout, 72 h; at 2 µM; active compounds read high.
Experiment [2] is described as follows: HepG2 cytotoxicity, primary screen, cytotoxicity control for P. falciparum antimalarial project, cell-based, ATP luminescence (AID 2303;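 active = inhibition above 50%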;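 also: 0% = DMSO wells and 100% = digitonin-killed cells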). To be noted: HepG2 viability, 24-48 h, at 10 µM, active compounds read high.
The target in experiment [3] is L-lactate dehydrogenase (Plasmodium falciparum (isolate CDC / Honduras)) (UniProt Q27743). In words: PfLDH activity inhibition – cell lysate, 3D7 strain, counter-screen for P. falciparum growth inhibition project (AID 2304).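 Also: 0% = vehicle and 100% = reference inhibitor.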 To be noted: P. falciparum 3D7 crude extract, LDH APAD/NBT absorbance; at 2 µM; active compounds read high. Background: Counterscreens check selectivity or assay interference.

The nature of experiment [4]: inhibition of 3D7 malaria parasite growth – strain 3D7 (AID 2306).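 Also: 0% = DMSO wells and 100% = chloroquine plus artemisinin control wells.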 To be noted: P. falciparum 3D7 erythrocytic growth, LDH absorbance, 72 h; at 2 µM; active compounds read high.
For experiment [5], the target named is Calcium-dependent protein kinase 1 (Plasmodium falciparum (isolate 3D7)) (UniProt P62344). In words: PfCDPK1 kinase inhibitors, biochemical, TCAMS library (AID 1159585; cut-off not given, nearly all actives have IC50 up to about 0.98 µM;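 also: inhibitors leave more ATP so luminescence rises with inhibition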). To be noted: recombinant PfCDPK1, Kinase-Glo ATP depletion luminescence. (Kinase-Glo measures the ATP left after a reaction by luminescence.)
The target of experiment [6] is Plasmodium falciparum protein kinase 6 (PK6, PF3D7_1337100) (UniProt Q8IDW1). The experiment in a line: PfPK6 kinase inhibitors, biochemical, TCAMS library (AID 1159586). To be noted: recombinant PfPK6, Kinase-Glo ATP depletion luminescence.
Experiment [7] addresses Protein kinase 7 (PK7), Plasmodium falciparum 3D7 (PF3D7_0213400) (UniProt Q7YTF7). The experiment in a line: inhibition of Plasmodium PK7 catalytic activity – biochemical, TCAMS antimalarial set, Kinase-Glo luminescence (AID 1159587). To be noted: recombinant PfPK7, Kinase-Glo ATP depletion luminescence.
For experiment [8], the target named is Calcium-dependent protein kinase 4 (Plasmodium falciparum (isolate 3D7)) (UniProt Q8IBS5). In words: PfCDPK4 kinase inhibitors, biochemical, TCAMS library (AID 1159588; cut-off not given, nearly all actives have IC50 up to about 0.91 µM). To be noted: recombinant PfCDPK4, Kinase-Glo ATP depletion luminescence.

The text below walks through data of PubChem BioAssay.

Each structure is given as a SMILES string. Values without a mark were called inactive. For some of these results: Potency and affinity values are given separately. Active and inactive are the calls of the source. Unless noted, no rule for the calls is given here.

Sequence of Protein kinase 7 (PK7), Plasmodium falciparum 3D7 (PF3D7_0213400) (Q7YTF7 1-343): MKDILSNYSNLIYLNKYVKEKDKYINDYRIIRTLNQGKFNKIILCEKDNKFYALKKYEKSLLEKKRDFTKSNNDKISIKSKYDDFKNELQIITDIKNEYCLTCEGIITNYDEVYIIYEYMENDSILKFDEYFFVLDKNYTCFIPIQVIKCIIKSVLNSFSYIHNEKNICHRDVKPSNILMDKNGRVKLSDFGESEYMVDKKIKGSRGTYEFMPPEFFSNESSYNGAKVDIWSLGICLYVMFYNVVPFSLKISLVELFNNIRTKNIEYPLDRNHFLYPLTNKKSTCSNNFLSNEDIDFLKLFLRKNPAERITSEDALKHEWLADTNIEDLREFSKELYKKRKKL
Sequence of Calcium-dependent protein kinase 1 (Plasmodium falciparum (isolate 3D7)) (P62344 whole entry, looked up): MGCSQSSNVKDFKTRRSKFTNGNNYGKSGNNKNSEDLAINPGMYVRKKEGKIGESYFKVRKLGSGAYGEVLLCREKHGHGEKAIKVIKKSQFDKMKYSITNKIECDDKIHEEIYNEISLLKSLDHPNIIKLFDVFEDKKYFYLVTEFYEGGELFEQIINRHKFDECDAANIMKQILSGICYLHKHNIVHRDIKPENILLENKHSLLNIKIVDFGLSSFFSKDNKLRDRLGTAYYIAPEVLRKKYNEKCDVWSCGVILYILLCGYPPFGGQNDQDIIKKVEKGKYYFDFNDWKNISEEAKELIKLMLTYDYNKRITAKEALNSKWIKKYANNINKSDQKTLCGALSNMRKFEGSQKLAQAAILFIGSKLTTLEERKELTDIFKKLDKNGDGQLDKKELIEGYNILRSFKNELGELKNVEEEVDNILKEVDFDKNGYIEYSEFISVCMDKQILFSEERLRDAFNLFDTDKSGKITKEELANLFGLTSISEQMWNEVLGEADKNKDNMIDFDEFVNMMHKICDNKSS
Sequence of Plasmodium falciparum protein kinase 6 (PK6, PF3D7_1337100) (Q8IDW1 1-305): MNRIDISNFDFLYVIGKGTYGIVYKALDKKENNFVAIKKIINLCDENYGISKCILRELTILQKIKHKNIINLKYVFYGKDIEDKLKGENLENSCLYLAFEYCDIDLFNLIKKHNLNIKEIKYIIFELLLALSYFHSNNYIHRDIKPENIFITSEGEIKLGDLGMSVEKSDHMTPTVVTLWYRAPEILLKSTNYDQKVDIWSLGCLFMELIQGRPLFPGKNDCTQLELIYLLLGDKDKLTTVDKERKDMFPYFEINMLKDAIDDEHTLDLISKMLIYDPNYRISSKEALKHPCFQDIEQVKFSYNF
Sequence of Calcium-dependent protein kinase 4 (Plasmodium falciparum (isolate 3D7)) (Q8IBS5 whole entry, looked up): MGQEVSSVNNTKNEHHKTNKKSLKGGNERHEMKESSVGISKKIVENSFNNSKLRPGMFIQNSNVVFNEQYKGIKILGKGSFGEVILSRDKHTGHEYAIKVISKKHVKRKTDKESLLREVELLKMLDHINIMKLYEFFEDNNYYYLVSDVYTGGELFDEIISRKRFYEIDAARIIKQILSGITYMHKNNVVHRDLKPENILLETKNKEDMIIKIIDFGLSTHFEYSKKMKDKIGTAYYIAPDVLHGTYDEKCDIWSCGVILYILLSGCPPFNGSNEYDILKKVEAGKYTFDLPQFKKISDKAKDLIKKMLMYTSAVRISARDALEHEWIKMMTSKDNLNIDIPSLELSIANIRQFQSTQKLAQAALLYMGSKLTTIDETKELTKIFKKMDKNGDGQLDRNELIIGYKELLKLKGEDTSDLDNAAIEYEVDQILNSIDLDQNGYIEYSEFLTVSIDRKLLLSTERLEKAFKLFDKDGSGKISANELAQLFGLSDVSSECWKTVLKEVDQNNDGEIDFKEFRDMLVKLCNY
Sequence of L-lactate dehydrogenase (Plasmodium falciparum (isolate CDC / Honduras)) (Q27743 whole entry, looked up): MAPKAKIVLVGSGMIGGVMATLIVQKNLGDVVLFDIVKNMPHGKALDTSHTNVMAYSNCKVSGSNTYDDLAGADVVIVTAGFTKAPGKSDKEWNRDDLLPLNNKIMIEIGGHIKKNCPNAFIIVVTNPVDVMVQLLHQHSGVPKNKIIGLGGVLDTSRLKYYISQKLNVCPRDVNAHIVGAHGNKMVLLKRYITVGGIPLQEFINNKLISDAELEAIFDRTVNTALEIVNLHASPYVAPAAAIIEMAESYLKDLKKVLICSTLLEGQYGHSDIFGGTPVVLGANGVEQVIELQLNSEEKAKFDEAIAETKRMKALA

Regarding `Cc1ccc(C(=O)Nc2ccc(Nc3ccnc4cc(-c5ccccn5)ccc34)cc2O)cc1`, the growth inhibition in experiment [1] and in experiment [4] was 100% (active) throughout. In addition, the inhibition in experiment [2] is 100% (active); in experiment [3], 2%. Moreover, the result in experiment [5], in experiment [6], in experiment [7] and in experiment [8] was inactive.

Regarding `CN(C)CCCOc1ccc(CCNCc2cccc(Oc3ccc(Cl)cc3)c2)cc1`, the growth inhibition in experiment [1] is 26%; in experiment [4] it was 94% (active). Besides, the inhibition was 57% (active) in experiment [2] and -4% in experiment [3]. The outcome in experiment [5], in experiment [6], in experiment [7] and in experiment [8] was inactive.

Turning to `CCCCCCN1CCN(Cc2cccc(NC(=O)c3ccc(Cl)c(Cl)c3)c2)CC1`, the growth inhibition in experiment [1] is 51% (active); in experiment [4], 85% (active). Further, the inhibition in experiment [2] was 31%; in experiment [3], -4%. The result in experiment [5], in experiment [6], in experiment [7] and in experiment [8] was inactive.

`Cc1cc(NN=Cc2ccc(F)cc2)c2cccc(C)c2n1`: the growth inhibition was 99% (active) in experiment [1] and 100% (active) in experiment [4]. For the same compound, the results for the inhibition in experiment [2] and in experiment [3] were 7% and -6%, respectively. The outcome in experiment [5], in experiment [6], in experiment [7] and in experiment [8] was inactive.

For `Cc1ccc2[nH]c3c(NCCN(C)C)ncnc3c2c1`, the growth inhibition in experiment [1] was 5%; in experiment [4], 99% (active). The inhibition in experiment [2] is 9%; in experiment [3] it was 0%. Besides, the result in experiment [5], in experiment [6], in experiment [7] and in experiment [8] was inactive.

Take `CS(=O)(=O)Nc1ccc2[nH]cc(C3CCN(CC4CCC(NC(=O)/C=C/c5ccc(Cl)c(Cl)c5)CC4)CC3)c2n1` (stereo not given): the values for the growth inhibition in experiment [1] and in experiment [4] were 10% and 99% (active), respectively. The inhibition in experiment [2] is 2%; in experiment [3] it was -5%. In addition, the result in experiment [5], in experiment [6], in experiment [7] and in experiment [8] was inactive.

In the case of `COc1ccc2oc(=O)c(C#N)c(O)c2c1`, the growth inhibition in experiment [1] was -4%; in experiment [4] it was 99% (active). Besides, the inhibition is -2% in experiment [2] and 2% in experiment [3]. In addition, the result in experiment [5], in experiment [6], in experiment [7] and in experiment [8] was inactive.

For `COc1ccc(NC(=O)/C=C/c2cc(Br)ccc2F)cc1OCCN(C(C)C)C(C)C`, the growth inhibition in experiment [1] was 14%; in experiment [4], 100% (active). The results for the inhibition in experiment [2] and in experiment [3] were 22% and -3%, respectively. Besides, the outcome in experiment [5], in experiment [6], in experiment [7] and in experiment [8] was inactive.

For the compound `COc1ccc(CCN(C)CCCOc2ccc(NC(=O)COc3cccc4sc5ccccc5c(=O)c34)cc2)cc1OC`, the figures for the growth inhibition in experiment [1] and in experiment [4] were 90% (active) and 94% (active), respectively. The inhibition in experiment [2] was 99% (active); in experiment [3] it was 1%. The outcome in experiment [5], in experiment [6], in experiment [7] and in experiment [8] was inactive.

Consider `COc1ccc(N2CCc3c(-c4cccc5cnccc45)cc(C)nc32)c(C)c1`, for which the results for the growth inhibition in experiment [1] and in experiment [4] were -12% and 96% (active), respectively. Besides, the figures for the inhibition in experiment [2] and in experiment [3] were 20% and 0%, respectively. The result in experiment [5], in experiment [6], in experiment [7] and in experiment [8] was inactive.

Turning to `Oc1ccc(Nc2nc(NCc3ccccc3)c3ccccc3n2)cc1`, the growth inhibition in experiment [1] is 100% (active); in experiment [4], 101% (active). Further, the inhibition in experiment [2] was 33%; in experiment [3], 3%. Moreover, the outcome in experiment [5], in experiment [6], in experiment [7] and in experiment [8] was inactive.

Consider `Cc1cc(CNCC2CCC(CNCCCc3ccccc3)CC2)ccc1O` (stereo not given), for which the results for the growth inhibition in experiment [1] and in experiment [4] were 0% and 101% (active), respectively. In addition, the values for the inhibition in experiment [2] and in experiment [3] were 25% and 7%, respectively. For the same compound, the result in experiment [5], in experiment [6], in experiment [7] and in experiment [8] was inactive.

As to `O=C(Nc1ccc(OC2CCN(Cc3ccsc3)C2)c(Cl)c1)c1ccc(F)cc1` (stereo not given), the growth inhibition is 73% (active) in experiment [1] and 89% (active) in experiment [4]. The inhibition in experiment [2] is -3%; in experiment [3] it was -8%. The result in experiment [5], in experiment [6], in experiment [7] and in experiment [8] was inactive.

`CCc1cn2c3c(cc(C(=O)N[C@@H](Cc4cccc(Cl)c4)[C@H](O)CNC4CCOCC4)cc13)N(C)S(=O)(=O)CC2`: the growth inhibition in experiment [1] and in experiment [4] was 98% (active) each time. Further, the results for the inhibition in experiment [2] and in experiment [3] were 2% and -1%, respectively. The result in experiment [5], in experiment [6], in experiment [7] and in experiment [8] was inactive.

For `Cc1cccn2c(=O)c3cc(C(=O)NC4CCCCC4)c(=N)n(CCCn4ccnc4)c3nc12`, the results for the growth inhibition in experiment [1] and in experiment [4] were 8% and 102% (active), respectively. The inhibition was 1% in experiment [2] and -1% in experiment [3]. The result in experiment [5], in experiment [6], in experiment [7] and in experiment [8] was inactive.

`CN(C)CCNC(=O)c1ccc(-c2cnc3ccc(NCc4ccc(Cl)c(Cl)c4)nn23)cc1`: the growth inhibition in experiment [1] and in experiment [4] was 98% (active) in each case. Also, the values for the inhibition in experiment [2] and in experiment [3] were 60% (active) and -5%, respectively. Besides, the outcome in experiment [5], in experiment [6], in experiment [7] and in experiment [8] was inactive.

As to `CC(C)(C)[C@@H](Nc1ccc(C#N)c2ccccc12)C(=O)NC1(Cc2ccc(O)c(Br)c2)CCCC1`, the growth inhibition in experiment [1] was 16%; in experiment [4], 84% (active). In addition, the inhibition was 2% in experiment [2] and -2% in experiment [3]. Further, the outcome in experiment [5], in experiment [6], in experiment [7] and in experiment [8] was inactive.

Regarding `Cc1ccccc1C1CCN(C2CCC(NC(=O)/C=C/c3cc(F)ccc3C(F)(F)F)CC2)CC1` (stereo not given), the values for the growth inhibition in experiment [1] and in experiment [4] were 25% and 98% (active), respectively. Besides, the figures for the inhibition in experiment [2] and in experiment [3] were 90% (active) and 2%, respectively. Moreover, the outcome in experiment [5], in experiment [6], in experiment [7] and in experiment [8] was inactive.

In the case of `Cc1ccc(S(=O)(=O)n2cc(-c3ccnc(N)c3)c3cc(Br)cnc32)cc1`, the growth inhibition is 31% in experiment [1] and 98% (active) in experiment [4]. For the same compound, the inhibition in experiment [2] is 8%; in experiment [3], 1%. The result in experiment [5], in experiment [6], in experiment [7] and in experiment [8] was inactive.

With `c1ccc(C2CCC(N3CCC(N4CCN(c5ccccc5)CC4)CC3)CC2)cc1` (stereo not given), the figures for the growth inhibition in experiment [1] and in experiment [4] were 34% and 97% (active), respectively. Further, the inhibition in experiment [2] was 6%; in experiment [3], -3%. For the same compound, the outcome in experiment [5], in experiment [6], in experiment [7] and in experiment [8] was inactive.

As usually defined, the inhibition is the change of the read-out against control, counted positive when it falls.
